Assay results reported in the supplement of paper PMC6555819.

Experiments:
Assay in all cases: PBM binding z-score (relative to random genomic background probes); higher = stronger binding; sequences stand for … in GC…GCGATTGACAGCGTAGAATGAAGG
[1] = tested on: FXR:RXRa (NR concentration 270 nM, RXRa partner concentration 90 nM)
Method in brief: (§1)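 Scanned fluorescence from custom Agilent 4×180K protein-binding microarrays was regression-normalized. Binding z-scores use random background probes as reference. Ligand-free nuclear receptor dimers were incubated on the arrays for 1 h and detected with antibodies against each partner (one per run).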

[2] = tested on: LXRa:RXRa (NR concentration 270 nM, RXRa partner concentration 90 nM)
Method in brief: as §1

[3] = tested on: LXRa homodimer (NR concentration 270 nM)
Method in brief: as §1

[4] = tested on: LXRb:RXRa (NR concentration 270 nM, RXRa partner concentration 90 nM)
Method in brief: as §1

[5] = tested on: LXRb homodimer (NR concentration 270 nM)
Method in brief: as §1

[6] = tested on: PPARa:RXRa (NR concentration 270 nM, RXRa partner concentration 90 nM)
Method in brief: as §1

[7] = tested on: PPARg:RXRa (NR concentration 180 nM, RXRa partner concentration 90 nM)
Method in brief: as §1

[8] = tested on: PPARg:RXRa 270nM:90nM, anti-RXR (NR concentration 270 nM, RXRa partner concentration 90 nM)
Method in brief: as §1

[9] = tested on: PPARg:RXRa 30nM:10nM, anti-RXR (NR concentration 30 nM, RXRa partner concentration 10 nM)
Method in brief: as §1

[10] = tested on: PPARg:RXRa 90nM:30nM, anti-RXR (NR concentration 90 nM, RXRa partner concentration 30 nM)
Method in brief: as §1

Sequence | PBM binding z-score [1] | PBM binding z-score [2] | PBM binding z-score [3] | PBM binding z-score [4] | PBM binding z-score [5] | PBM binding z-score [6] | PBM binding z-score [7] | PBM binding z-score [8] | PBM binding z-score [9] | PBM binding z-score [10]
CGAACGAGGTCAAGGACAGTGAATCTCCGCACGC | 7.55 | 5.54 | 0.753 | 4.4 | 0.542 | 5.95 | 7.29 | 6.61 | 3.39 | 5.65
AGACAAAGTTCATCTAGGTAACGTAAGATATGCT | 6.83 | 6.21 | 5.23 | 3.92 | 1.56 | 4.91 | 4.69 | 4.99 | 1.93 | 3.69
TCAGACAGGTTAAGGTAACTCAGGTACGCAGTCG | 1.49 | 2.63 | 0.305 | 1.79 | 0.039 | 1.93 | 0.858 | 2.5 | 4.03 | 3.21
CCGACTGGGGCAAAGGTGACCATACTCAGTACGA | 0.275 | 0.171 | -0.478 | 0.634 | -1.65 | 4.77 | 10.3 | 8.5 | 8.35 | 9.3
GCGACTGGGGCATCAGCAGGTAACCATAACTTAA | -0.303 | -0.254 | -0.127 | 0.0489 | -0.791 | 0.658 | 0.905 | 0.685 | -0.0973 | 0.285
ACAGACAGGTGAGTGAAGGTAACGCAGCTGGACG | 0.617 | 0.126 | -0.468 | -0.215 | -0.518 | 0.197 | 0.826 | 0.162 | -0.109 | 0.232
ACTCGGAGGACAAAGGTCAGAGCGACGCCAGTGA | 4.14 | 4.3 | 1.14 | 3.61 | 0.216 | 4.97 | 7.85 | 6.9 | 5.06 | 7.27
CCGACTGGGGCGAAGGTTACCATACTCAGTACGA | -0.11 | -0.108 | -0.381 | 0.654 | -1.24 | 3.09 | 7.04 | 7.02 | 5.36 | 6.85
ATCTCTAGGGAACAAGTTCAGTGAAAGAGAGGAC | 0.199 | 0.374 | 0.318 | 0.32 | 0.577 | 0.667 | 0.723 | 1.08 | 0.126 | 0.728
TATACAGGGTGAAAGGCCAGAGTACGAATGTCGA | 0.996 | 0.959 | -0.157 | 1.08 | 0.982 | 3.14 | 5.05 | 5.48 | 4.23 | 5.46
ACAGACAGGTGATGAAGGTAACACAGGCTATCAT | 0.124 | 0.0165 | -0.085 | 0.319 | -0.129 | 0.346 | 1.05 | 0.295 | 0.205 | 0.465
CCTACTGGGCCAAAGGTCATCGATTCCAATGCTC | 4.44 | 5.28 | 3.59 | 4.41 | 0.378 | 6.8 | 11.5 | 10.6 | 10.6 | 11.5
TAGCCTAGGTGATGCGGGCCAGTATAGTGTCGGC | -0.724 | -0.891 | -0.841 | -1.2 | -1.39 | -0.486 | -0.087 | -0.902 | -1.01 | -0.934
CCTACTGGGCCAACGGTCATTGATTCCAATGCTC | 0.0438 | -0.079 | 0.674 | -0.198 | -0.607 | 2.53 | 5.23 | 6.24 | 4.4 | 5.61
CCTCGTAGGACAGAAGGTCAGAGCTGTCCGCTTT | 1.05 | 1.85 | 0.197 | 1.35 | -0.387 | 2.11 | -0.00358 | 1.14 | -0.551 | 0.426
ACAGACAGCTGAGTGAAGGTAACTCAGCTGGACG | -0.287 | -0.122 | -0.822 | -0.496 | -0.626 | -0.464 | 0.214 | -0.699 | -0.617 | -0.561
TCTCGGAGGACAAGAAGGTCAGAGCTTTCCAGAG | 1.04 | 1.14 | 0.138 | 0.982 | -0.842 | 1.9 | 0.179 | 1.35 | 2.52 | 1.71
CCTATTAGTTGACCATATGGGCAACCGAAGCTCG | 0.27 | 0.454 | 0.368 | 0.353 | 0.853 | -0.034 | 0.453 | 0.317 | -0.521 | -0.00655
TCAGACAAGTGAAGGTAACTCAGGTACGCAGTCG | 0.55 | 1.36 | -0.177 | 0.561 | -0.499 | 0.902 | 0.548 | 2.26 | 3.99 | 2.94

Sequence | PBM binding z-score [1] | PBM binding z-score [2] | PBM binding z-score [3] | PBM binding z-score [4] | PBM binding z-score [5] | PBM binding z-score [6] | PBM binding z-score [7] | PBM binding z-score [8] | PBM binding z-score [9] | PBM binding z-score [10]
TTACCAAGGTGAAGGTAGTTGATCCCTCTGTAGA | 0.475 | 0.286 | -0.482 | 0.307 | -0.931 | 1.44 | 0.324 | 1.29 | 0.219 | 0.784
CCTTACGGGTCACTGACAGGTTACAGCATTTGGA | 5.61 | 3.93 | 0.335 | 3.43 | -0.275 | 5.01 | 4.41 | 4.6 | 1.49 | 3.28
ATCCCTAGGTAAGACTCAGTTCAGTGAAGAACGC | 0.273 | 0.364 | 0.479 | 0.29 | 0.516 | -0.0282 | 0.0747 | -0.195 | -0.259 | -0.0563
AGAACGGGGGCACGCTGAGTTGATAGCAGAGTAG | 2.62 | 2.67 | 0.116 | 4.87 | 6.59 | 4.42 | 4.48 | 4.86 | 2.39 | 4.05
CGTCCAAGGCCAATGCTAGGTCAGTGAAAGCATT | 0.0419 | -0.0335 | 0.187 | -0.036 | -0.831 | 0.242 | -0.45 | -0.432 | -1.33 | -0.866
CGTCAAACTTCAAGGTAACGTAACAGAAAGCAGC | 0.471 | 0.1 | 0.0122 | 0.289 | 0.209 | 0.32 | 0.645 | 0.119 | 0.337 | 0.21
AGAACGAGGGCACGCTGAGTTGATAGCGGAGTAG | 1.07 | 0.591 | -0.337 | 0.0446 | -0.975 | 1.83 | 1.78 | 1.71 | -0.0619 | 0.703
GATGCTAGGTCAACTGATGGTCAGCTAAAGCTCG | 3.82 | 3.15 | 0.377 | 2.11 | 0.0631 | 3.62 | 2.79 | 2.97 | 0.474 | 1.77
ATCGAAAGGTCGAGGTGAGTATCGAGAAAGGGAA | 4.43 | 3.37 | -0.107 | 2.73 | 0.435 | 4.56 | 3.35 | 3.74 | 1.49 | 2.48
CGACCAAGGTCAGAGAGGTCAGTGAATGCCGAGT | 6 | 4.97 | 2.61 | 4.23 | -0.0164 | 4.64 | 3.68 | 4.21 | 1.11 | 2.69
CCAGACAGGTGAGAAGGTAACTCATCCTCGATTA | 0.223 | 0.195 | 0.213 | 0.16 | -0.283 | 0.773 | 0.558 | 0.703 | 0.0272 | 0.508
GTACCAAGGTGAGTAGGTCGTTGATGAGTAGGCG | 0.04 | 0.0147 | -0.31 | -0.286 | -0.924 | 1.17 | 0.822 | 0.888 | -0.11 | 0.35
ATCGAAAGGTCGAGGTGAGTATTGAGAAAGGGAA | 4.14 | 3.39 | -0.0656 | 2.81 | 0.293 | 4.74 | 3.29 | 3.53 | 1.37 | 2.19
CCTACTGGGCCCAGGTCATTGATCAGTCAAAGCA | 1.37 | 1.52 | 0.696 | 1.88 | -0.506 | 2.17 | 0.602 | 1.4 | 0.0346 | 0.505
ACTGACGGGTCAACGAGGTTATAGCACGCGTATA | 5.56 | 4.16 | 0.67 | 3.43 | 0.166 | 5.03 | 3.34 | 3.77 | 0.997 | 2.17
TCATATAGGTAAAGGTGAATGTCGAACGATATGA | 0.972 | 1.33 | -0.151 | 1.19 | -0.0794 | 2.99 | 4.24 | 4.23 | 4.36 | 4.59
ATCGAAAGTTCGAGGTGAGTATAGAGAAAGGGAA | 0.831 | 1 | -0.204 | 0.703 | -0.225 | 1.76 | 0.648 | 0.797 | 0.3 | 0.478
CCTTACGGGTCACGAGGTTATAGCTCGACGAGCG | 6.98 | 4.79 | 0.064 | 3.92 | 0.048 | 6.3 | 7.52 | 6.72 | 3.42 | 5.91
TCTAGTTGGTCACTGAGGTCACACACGACGGGTA | 4.03 | 3.64 | 2.55 | 3.59 | 0.98 | 4.32 | 3.24 | 3.98 | 3.27 | 3.68
